Assay outcomes: PubChem BioAssay, National Center for Advancing Translational Sciences (NCATS)
HP1b binding inh – blocks HP1-beta chromodomain binding to methylated histone tails | P83916 | Potency, µM (highest dose often 114 µM), for the others: at the highest dose activity change, negative = inhibition, actives largely listed as inhibitors | AlphaScreen HP1-beta / biotin-H3K9me3 peptide binding | 390,000 tested, 0.56% active; also: nearly all actives have a fitted effect of over 70% in size
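HP1-beta protein (50 nM final) preincubated 30 min at room temperature with biotinylated H3(1-18)K9me3 peptide (50 nM) in PBS pH 7.4, 0.01% Tween-20, then compound added for 30 min. AlphaScreen streptavidin donor/nickel chelate acceptor beads (10 ug/mL final), 30 min dark, luminescence read.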
Sfp inh – inhibitors of Bacillus subtilis Sfp phosphopantetheinyl transferase | Q9F4F7 | 310,000 tested, 3.5% active | Biochemical Sfp PPTase activity, qHTS | Potency, µM, for the others: largest response in the series, negative = inhibition, actives largely listed as inhibitors | AID 1490;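 also: the enzyme is Sfp with the accession as filed and its product quenches rhodamine fluorescence; 0% = enzyme reaction without inhibitor and -100% = no enzyme wells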
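Fluorescence-quenching assay: 15 nM Sfp-PPTase preincubated 15 min at room temperature with compound, then 5 uM rhodamine-CoA and 12.5 uM BHQ-2-labelled YbbR peptide added. Fluorescence (ex 525/em 598 nm) read at start and after 30 min; difference gives rate.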
L3MBTL1 block – inhibitors of human L3MBTL1; Potency, µM (highest dose often 57.1 µM), for inactives: top-dose activity, negative = inhibition, actives largely listed as inhibitors; Q9Y468; 230,000 tested, 0.66% active; AlphaScreen L3MBTL1–H3K9me1 peptide binding; also: % is scaled to controls: 0 for no effect and ±100 for the full control effect; nearly all actives have a fitted effect of over 60% in size
Target sequence (Q9Y468 whole entry, looked up): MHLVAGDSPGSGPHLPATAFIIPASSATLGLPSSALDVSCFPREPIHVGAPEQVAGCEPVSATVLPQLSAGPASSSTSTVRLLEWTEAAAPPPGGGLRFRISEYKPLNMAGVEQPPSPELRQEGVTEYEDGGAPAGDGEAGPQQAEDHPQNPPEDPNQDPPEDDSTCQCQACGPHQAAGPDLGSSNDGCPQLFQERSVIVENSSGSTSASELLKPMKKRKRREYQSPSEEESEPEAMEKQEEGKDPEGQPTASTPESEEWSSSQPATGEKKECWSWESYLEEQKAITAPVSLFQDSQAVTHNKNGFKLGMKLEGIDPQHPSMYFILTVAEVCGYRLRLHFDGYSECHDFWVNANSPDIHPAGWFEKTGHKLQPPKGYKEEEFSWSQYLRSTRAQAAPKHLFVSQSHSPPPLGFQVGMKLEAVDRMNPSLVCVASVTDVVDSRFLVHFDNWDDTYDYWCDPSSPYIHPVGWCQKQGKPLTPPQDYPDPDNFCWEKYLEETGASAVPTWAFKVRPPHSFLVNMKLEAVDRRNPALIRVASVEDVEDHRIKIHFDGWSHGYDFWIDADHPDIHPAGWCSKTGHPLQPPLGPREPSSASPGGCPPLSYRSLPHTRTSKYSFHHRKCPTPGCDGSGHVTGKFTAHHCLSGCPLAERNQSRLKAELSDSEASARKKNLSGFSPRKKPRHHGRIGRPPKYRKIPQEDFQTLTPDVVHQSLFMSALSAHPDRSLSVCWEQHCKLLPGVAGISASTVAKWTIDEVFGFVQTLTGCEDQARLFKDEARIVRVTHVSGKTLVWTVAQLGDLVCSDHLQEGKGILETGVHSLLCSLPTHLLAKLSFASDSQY
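Displacement of a biotinylated histone H3(1-15) peptide monomethylated at Lys9 (75 nM) from L3MBTL1 (50 nM) was measured by AlphaScreen after a 30 min room-temperature compound incubation; cefsulodin titration served as intraplate control.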
G9a block – blocks human histone lysine methyltransferase G9a. AID 504332. Potency, µM (top dose mostly 102 µM), for inactives: at the top dose activity, negative = inhibition, most hits filed as inhibitors. 350,000 tested, 8.8% active. G9a H3K9 monomethylation, AlphaScreen, 2 h. Q96KQ7; also: % is scaled to controls: 0 for no effect and ±100 for the full control effect; nearly all actives have a fitted effect of over 75% in size
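Readings reflect AlphaScreen signal from monomethyl-H3K9 antibody detection. HMT at 20 nM; substrate b-H3K9 500 nM; cofactor SAM 20 uM; 2 h RT reaction; compounds tested as titrations in qHTS with 15 min preincubation.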
BAZ2B block – BAZ2B (human) inhibition; AlphaScreen BAZ2B-H3K14Ac peptide displacement; Potency, µM (doses to about 114 µM), for inactives: at the top dose activity change, negative = inhibition, usual class: inhibitors; 360,000 tested, 4.4% active; Q9UIF8; also: % is scaled to controls: 0 for no effect and ±100 for the full control effect; nearly all actives have a fitted effect of over 60% in size
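AlphaScreen displacement of biotin-H3(5-23)K14Ac peptide (50 nM final) from BAZ2B (50 nM final) in PBS pH 7.4, 0.01% Tween-20; complex preformed 30 min RT, then compounds (top 110 uM) 30 min RT, beads 20 min dark.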
JMJD2A Tudor – blocks the human JMJD2A Tudor domain. O75164. AlphaScreen JMJD2A-Tudor / H3K4me3 peptide binding. AID 504339. Potency, µM (top dose mostly 114 µM), inactives show at the top dose activity change, negative = inhibition, hits mostly inhibitors. 390,000 tested, 4.4% active; also: % is scaled to controls: 0 for no effect and ±100 for the full control effect; nearly all actives have a fitted effect of over 50% in size
* hit, by the source's call; ? = inconclusive; . = not tested or not shown; [ ] = dose if it differs, or a comment. Only some compounds are listed: those with a hit (about 12% of all), similar ones and a draw of the others. Calls follow the shape of the dose curve; as a rule, active = well fitted curve in the direction sought with a large enough effect; inconclusive = small, poorly fitted or top-dose-only effect, or another doubt; inactive = no such curve, though single readings can be large; an effect the other way counts as inactive or inconclusive. Potency is read from the fitted curve at half-maximal effect.

SMILES	HP1b binding inh	Sfp inh	L3MBTL1 block	G9a block	BAZ2B block	JMJD2A Tudor
Cc1csc2c(=O)sc(NC(=O)c3ccco3)nc12	16.2%	56.2µM*	.	50.1µM*	-1.0%	-5.7%
C[C@@H](O)C1NC(=O)[C@H](CCCCN)NC(=O)c2cc([N+](=O)[O-])cc(I)c2OCC[C@@H](C(N)=O)NC1=O (stereo not given in full)	-9.5%	13.2%	1.1%	8.91µM*	?	56.2µM*
CCOc1ccc(NC(=O)CC2C(=O)N(c3ccc(F)cc3)C(=O)N2Cc2ccc(OC)c(OC)c2)cc1 (stereo not given)	43.0%	.	.	5.2%[59 µM]	-0.3%	-12.3%
COc1ccc(S(=O)(=O)Oc2ccc(C(=S)N3CCOCC3)cc2OC)cc1	19.6%	2.4%	-0.6%	.	-3.7%	-22.1%
Cc1cccc(Cn2c(N3CCN(C)CC3)nc3c2c(=O)n(C)c(=O)n3C)c1	16.6%	8.4%	-3.8%	20µM*	-36.7%	-12.9%
CCCCC[C@H](O)/C=C/C=C\C=C\[C@@H](O)C/C=C\CCCC(=O)O	.	-11.6%	.	.	.	.
CC(C)CNC(=O)C1Nc2ccccc2C2C=CCC12 (stereo not given)	-12.7%	.	.	.	.	?
COc1ccc(/C=N/NC(=O)Nc2cccc3nsnc23)cc1	11.0%	6.2%	-11.7%	-0.4%[59 µM]	-28.2%	70.8µM*
Cc1ccc(-c2nc(C#N)c(NCc3ccco3)o2)cc1	3.9%	1.7%	3.1%[11.4 µM]	-28.4%[59 µM]	-31.0%	4.1%
Oc1c(/C=N/c2ccccn2)sc2ccccc12	-20.8%	-16.4%	-20.7%	8.91µM*	39.8µM*	?
CCOC(=O)c1cc(C)n(CC2CCC(C(=O)Nc3cccc(C)c3)CC2)c1C (stereo not given)	38.2%	.	.	-40.1%[59 µM]	-22.2%	-17.6%
CC(C)OCCCNc1ncnc2sc3c(c12)CCCC3	46.7%	.	.	12.5%[59 µM]	1.9%	10.6%
Nc1c2c(nc3ccc(Br)cc13)N(Cc1ccccc1)CC2	3.6%	?	-2.6%	?	-11.3%	?
CC(C)C(=O)NC(=S)Nc1nnn(C)n1	?	-90.2%	11.5%	8.91µM*	56.2µM*	1.12µM*
O=C(CNC(=O)c1ccccc1)NCC1COc2ccccc2O1 (stereo not given)	25.8%	13.3%	.	1.0%[59 µM]	-4.5%	-1.9%
O=C(COC(=O)c1ccccc1O)Nc1ncc(Cl)cc1Cl	-10.5%	6.1%	?	35.5µM*	50.1µM*	?
CCOC(=O)C1=C(CS(=O)(=O)c2ccc(F)c(C)c2)NC(=O)NC1c1ccc(O)c(O)c1 (stereo not given)	22.3%	-27.4%	-7.2%	25.1µM*	?	-20.6%
Cc1cc(C)cc(NC(=O)c2cc(S(=O)(=O)N3CCOCC3)cn2C)c1	38.9%	.	.	8.0%[59 µM]	-3.6%	-1.6%
N#CC1=C2SCN(Cc3ccco3)CN2C(=O)CC1c1c(F)cccc1Cl (stereo not given)	?	2.82µM*	.	1.58µM*	-5.9%	14.1µM*
CCCCSC1=C(C#N)C(c2ccccc2C)CC(=O)N1 (stereo not given)	55.2%	5.5%	.	6.9%	8.4%	-13.1%
COC(=O)c1sc2nc(CSc3nc4ccc(C)cc4[nH]3)[nH]c(=O)c2c1C	14.4%	-5.7%	.	?	13.2%	-24.4%
O=C(CNC(=O)c1ccccc1)OC(Cc1ccccc1)C(=O)Nc1cc(C(F)(F)F)ccc1Cl (stereo not given)	.	.	.	.	.	-4.8%
Fc1ccc2[nH]c3c(N4CCN(c5ccccc5)CC4)ncnc3c2c1	-10.2%	-3.1%	-9.8%	?	39.8µM*	?
CCN1CCN(c2ccc(S(=O)(=O)N3CCOCC3)cc2NC(=O)c2ccc(Cl)cc2Cl)CC1	15.7%	.	-8.7%	12.6µM*	-4.4%	-16.2%
Cc1c(C(=O)Nc2ccc(N3CCOCC3)cc2)oc2ccccc12	1.0%	-12.8%	-4.1%	?	2.6%	56.2µM*
SMILES	HP1b binding inh	Sfp inh	L3MBTL1 block	G9a block	BAZ2B block	JMJD2A Tudor
CCOc1ccc(NC(=O)Cn2cc(C(=O)c3ccc(CC)cc3)c(=O)c3ccc(C)nc32)cc1	19.1%	.	.	2.7%[59 µM]	1.6%	-18.8%
O=C(O)CCC(=O)Nc1ccc(C(=O)N2CCCCC2)cc1	13.6%	13.2%	-1.1%	28.5%	-1.3%	-6.4%
Cc1ccc(Cn2cc(C(=O)c3ccc4c(c3)OCO4)c(=O)c3cc(C)ccc32)cc1	-3.9%	.	.	-41.5%[59 µM]	-28.5%	?
N#C/C(=C\c1c(Oc2ccc(F)cc2)nc2ccccn2c1=O)c1nc2ccccc2s1	40.0%	.	.	2.24µM*	-4.0%	-16.5%
CC(=O)NC(NC(=S)Nc1ccccc1Br)C(Cl)(Cl)Cl (stereo not given)	-4.3%	-4.0%	.	28.2µM*	8.7%	-2.8%
N[C@H](C(=O)O)[C@H]1C[C@H]1C(=O)O	.	-12.6%	.	43.6%[59 µM]	.	.
COc1ccccc1-c1noc(-c2ccccc2C(=O)NCc2ccco2)n1	30.0%	-4.8%	-6.2%	-3.2%[59 µM]	-19.0%	-14.4%
Cc1cccc(N(C(=O)CS(=O)CC(=O)Nc2ccc3c(c2)OCO3)C(C)C(=O)NC2CCCC2)c1C (stereo not given)	22.9%	-14.4%	.	56.2µM*	-27.7%	-4.8%
COC(=O)c1[nH]c2cc(OC)ccc2c1NC(=O)CCN1CCN(c2ccccc2)CC1	-11.9%	-1.3%	.	?	-11.6%	-23.4%
O=C(C[n+]1cccc2ccccc21)c1ccccc1	47.3%	?	14.2%	44.7µM*	11.0%	1.4%[57.1 µM]
COc1cccc(Nc2nnc(SCc3nc4ccccc4s3)s2)c1	13.1%	3.3%	-11.9%	10µM*	-31.4%	-26.7%
Cc1ccc(C)c(NC(=O)CSc2ncnc3nc[nH]c23)c1	20.6%	9.5%	-2.4%	?	-1.0%	-23.3%
O=C1/C(=C/C=C/c2ccco2)SC(=S)N1c1ccc(O)cc1	28.2µM*	20µM*	4.47µM*	12.6µM*	31.6µM*	-30.9%[11.4 µM]
CCn1cc(S(=O)(=O)c2cccc(C)c2)c(=O)c2cc(F)c(N3CCN(c4ccccc4)CC3)cc21	11.3%	.	.	-3.0%[59 µM]	-3.0%	-7.6%
CCOC(=O)CCP(=O)(O)C(O)c1ccccc1 (stereo not given)	8.3%	-0.1%	.	18.0%[59 µM]	1.0%	50.1µM*
CSCC[C@H](NC(=O)[C@H](CC(C)C)NC(=O)CNC(=O)[C@H](Cc1ccc(O)cc1)NC(=O)[C@H](Cc1ccccc1)NC(=O)[C@H](CCCCN)NC(=O)[C@H](CC(N)=O)NC(=O)[C@@H]1CCCN1C(=O)[C@H](CC(=O)O)NC(=O)[C@H](C)NC(=O)[C@@H]1CCC(=O)N1)C(N)=O	.	23.5%	.	.	.	.
CN1CCc2c(sc3c2C(=O)NC(c2ccc(-c4cccc(Cl)c4)o2)N3)C1 (stereo not given)	?	50.1µM*	-16.1%	.	39.8µM*	50.1µM*
COc1ccc(NC(=O)CNCc2ccc(Cl)cc2)cc1S(=O)(=O)N1CCOCC1	?	.	-0.9%	.	.	3.55µM*
CCc1c(C)nc2[nH]nc(NC(=O)C(F)(F)F)n2c1=O	-13.9%	-2.7%	9.4%	15.8µM*	?	89.1µM*
Cc1cccc(Nc2nc(N)c([N+](=O)[O-])c(NCCO)n2)c1	44.9%	12.4%	5.7%	-6.1%	-4.7%	-21.4%
